tim10-1 inh: growth inhibitors of tim10-1 mutant yeast. 2.2% of 330,000 active. S. cerevisiae tim10-1 ts strain growth, BacTiter-Glo, 24 h. inhibition, % at 20 µM;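 active = inhibition of at least 40%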;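 note: mutant grown at 25 °C; 0% = DMSO wells with yeast and 100% = wells holding no yeast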
PfHsp90 set2: inhibits growth of yeast expressing Plasmodium falciparum Hsp90; S. cerevisiae expressing PfHsp90, BacTiter-Glo ATP, 48 h; yeast lacking PDR1 and PDR3 efflux regulators; inhibition, % at 9.4 µM; 0.32% of 310,000 active;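 active = every replicate shows inhibition above about 80%, whatever the replicate mean, limit read from the data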;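 note: 0% = DMSO neutral controls and 100% = 20 µM radicicol positive controls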
SKKanGAS inh: SKKanGAS growth inhibition; inhibition, % at 7.5 µM; S. pyogenes SKKanGAS, kanamycin growth, BacTiter-Glo, 6 h; 1.3% of 300,000 active; AID 1662;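 active = mean replicate score, as percent of positive control median, at least 50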;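 note: strain carries kanamycin resistance gene driven by streptokinase promoter and grows in 40 µg/ml kanamycin; loss of luminescence reflects streptokinase promoter inhibition or plain growth inhibition; 0% = median of DMSO wells and 100% = positive control at its reference dose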
tim23-1 inh: growth inhibitors of tim23-1 mutant yeast; S. cerevisiae tim23-1 growth, BacTiter-Glo luminescence, 24 h; inhibition, % at 20 µM; 1.3% of 330,000 active; AID 463212;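 active = growth inhibition of the mutant yeast at or above 50%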;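 note: temperature-sensitive mutant grown at 25 °C; plate controls were DMSO-treated mutant yeast for no effect and medium wells lacking yeast for full effect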
TIM10 inh: growth inhibitors of TIM10 yeast strain | S. cerevisiae TIM10 strain growth, BacTiter-Glo luminescence, 24 h | inhibition, % at 10 µM | 1.4% of 330,000 active;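 active = inhibition of 40% or more at the single tested concentration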;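 note: wild-type TIM10 isogenic control strain grown at permissive 25 °C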
Calb FLC: affects C. albicans growth with fluconazole. C. albicans CaCi-2 (fluconazole-resistant clinical isolate) + fluconazole, Alamar Blue growth, 48 h. growth inhibition, % (test concentration not listed). 0.57% of 300,000 active. AID 1979;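 active = growth inhibition above about 58% in most replicates, limit read from the data, passing the limit was not always enough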;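 note: all wells also contain fluconazole at 8 µg/ml as a sub-toxic cotreatment; 0% = median of DMSO wells and 100% = median of geldanamycin control wells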
tim23-1 conf: tim23-1 yeast growth inhibition, confirmed; shares compounds with tim23-1 inh; S. cerevisiae tim23-1 growth, BacTiter-Glo luminescence, 24 h; inhibition, % at 20 µM; 83% of 4,400 active;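 active = inhibition above about 39% in either of two replicate wells at 20 µM, limit read from the data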;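 note: temperature-sensitive tim23-1 mutant grown at 25 °C; 0% = DMSO wells with yeast and 100% = medium wells without yeast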
* hit, by the source's call; ? = inconclusive; · = no result shown. Rows were chosen to be rich in hits. Some 4.7% of all compounds tested hit in one or more screens of this group.

SMILES | tim10-1 inh | PfHsp90 set2 | SKKanGAS inh | tim23-1 inh | TIM10 inh | Calb FLC | tim23-1 conf
O=C(CSC(=S)N1CCOCC1)Nc1nccs1 | -3 | -6 | -1 | 3 | -4 | 0 | ·
Cc1ccc(NC(=S)N(CCN2CCCCC2)Cc2ccco2)cc1Cl | 17 | 4 | -1 | -4 | 13 | ? | ·
Cc1cc(C)cc(OCC(=O)N/N=C/c2ccc([N+](=O)[O-])o2)c1 | 33 | 22 | -6 | 52* | 33 | ? | 38
S=C1SCN(Cc2ccccc2)CN1Cc1ccccc1 | 11 | -18 | 5 | 16 | 2 | 32 | ·
Cc1ccccc1C(=O)Oc1cccc2c(O)cccc12 | 28 | -15 | 9 | 72* | 30 | 21 | 49*
Cc1ccc(C(=O)Nc2nc(-c3ccccn3)cs2)s1 | 10 | 73 | · | 62* | 1 | · | 55*
COc1ccc(O)c(CN2CCC(n3nccc3NC(=O)C3CCCC3)CC2)c1 | 2 | -18 | 1 | 10 | 2 | -2 | ·
COc1ccc(Cl)cc1C(=O)Nc1ccc(NC(C)=O)cc1 | 8 | 28 | 3 | 16 | 5 | 4 | ·
CCOC(=O)C1=C(N)Oc2cc(O)ccc2C1c1ccc(F)cc1F (stereo not drawn) | 12 | 14 | 0 | 56* | 23 | 0 | 59*
Cc1nn(CC(=O)Nc2ccc(Cl)cc2)c(=O)c2cc(-c3ccccc3)nn12 | 17 | 1 | 8 | 13 | -6 | -2 | ·
O=C(O)COc1ccc(/C=N/n2cnc3scc(-c4cccs4)c3c2=O)cc1 | · | -2 | · | · | · | · | ·
O=C(COC(=O)CC1CCCC1)Nc1ccc(Cl)cc1 | 36 | · | · | 62* | 26 | · | 55*
O=C(Nc1nc(-c2ccc([N+](=O)[O-])cc2)cs1)c1c(F)cccc1F | -10 | -9 | 1 | 2 | 4 | -1 | ·
CCOc1ccc(-c2cccc(NC(=O)c3cccs3)c2)nn1 | 5 | 7 | 19 | 63* | -2 | 5 | 47*
CC(C)(C)C(=O)Nc1ccc(/C=C/C(=O)c2ccco2)cc1 | 38 | 4 | 7 | 51* | 37 | 1 | 45*
O=C(COC(=O)CCC(=O)c1cccs1)Nc1cccc(F)c1 | 7 | -18 | · | 20 | 4 | · | ·
CN(CC(=O)Nc1ccccc1C(F)(F)F)C(=O)c1cc([N+](=O)[O-])ccc1N1CCOCC1 | 6 | -7 | -1 | 1 | 15 | -2 | ·
Cc1ccc(O)c(C(=O)c2cnn(C(=O)Cc3csc(C)n3)c2)c1 | 37 | 6 | · | 59* | 21 | · | 57*
CC(Oc1cccc(Cl)c1)C(=O)Nc1nc(-c2ccccn2)cs1 (stereo not drawn) | 31 | -15 | -4 | 67* | 29 | 0 | 55*
O=C1/C(=C/c2ccccc2Cl)SC(=S)N1CCCC(=O)N(CCO)c1ccccc1 | 33 | -9 | 33 | 56* | 22 | 28 | 48*
O=C(/C=C/N1CCOCC1)c1ccc(-c2ccccc2)cc1 | 1 | 106* | 18 | 52* | 36 | 2 | 25
Cc1c(NS(=O)(=O)c2cccs2)cccc1-c1nc2cccnc2s1 | 33 | 4 | -2 | 59* | 28 | 10 | 56*
O=C(Oc1ccc(Cl)c2cccnc12)N1CCCCC1 | 18 | -1 | 10 | 23 | 17 | -17 | ·
NS(=O)(=O)c1ccc(N2N=C(c3ccccc3)CC2c2ccccc2)cc1 (stereo not drawn) | 29 | -14 | -7 | 40 | 32 | 13 | ·
Cc1ccc(C(=O)c2ccccc2C(=O)Nc2ccccc2)cc1 | 20 | 1 | -2 | 35 | 10 | 7 | ·
SMILES | tim10-1 inh | PfHsp90 set2 | SKKanGAS inh | tim23-1 inh | TIM10 inh | Calb FLC | tim23-1 conf
CCOc1ccc(N=C(C)C2=C(O)c3ccccc3C2=O)cc1 | 8 | 17 | 20 | 60* | 17 | 2 | 58*
Cc1ccc(-n2nc3c(c2NC(=O)c2ccc(F)c(F)c2)CS(=O)(=O)C3)cc1 | 1 | 0 | 18 | 12 | 3 | 6 | ·
CC1=NOC(=O)/C1=C\c1ccc(-c2cccc(Cl)c2)o1 | 16 | -14 | -12 | 57* | 32 | -2 | 69*
C[C@@]12C(=O)Nc3ccc(Br)cc3C(=O)N1[C@H]1c3ccccc3OC[C@@H]1[C@@H]2c1ccccc1 | 2 | 105* | · | 61* | 20 | · | 57*
CC(C)CC(NC(=O)c1cccs1)c1nnc(SCc2ccc(Cl)c(Cl)c2)n1C (stereo not drawn) | 36 | -1 | 9 | 23 | 18 | 3 | ·
COc1ccc(C(CNC(=O)C(C)(C)Oc2ccc(Cl)cc2)N2CCOCC2)cc1 (stereo not drawn) | · | 37 | · | · | · | · | ·
CC(C)(C)N(Cc1ccc2c(c1)OCO2)C(=O)/C=C\S(=O)c1ccccc1 (stereo not drawn) | · | -9 | · | · | · | · | ·
CCCC(=O)NC(c1cccs1)c1cc(Cl)c2cccnc2c1O (stereo not drawn) | 15 | 120* | · | 56* | -15 | 86* | 69*
CC(=O)Oc1cccc(N2C(=O)c3cccc4c([N+](=O)[O-])ccc(c34)C2=O)c1 | 33 | -17 | 9 | 51* | 39 | 33 | 51*
COc1cc2c(cc1OC(C)=O)CCCCC2=O | · | 7 | · | · | · | · | ·
Cc1ccc(NC(=O)CN(C)S(=O)(=O)c2ccc(Cl)s2)c(O)c1 | -11 | · | · | 25 | -16 | · | ·
Cc1onc(-c2c(Cl)cccc2Cl)c1COC(=O)c1ccc(Cl)cc1 | -19 | 6 | 0 | -6 | -35 | 1 | ·
CCC1=CC(c2ccccc2)n2ncnc2N1 (stereo not drawn) | -20 | 1 | -3 | -19 | -7 | -2 | ·
COC(=O)Sc1nnc(-c2ccc(Br)cc2)o1 | 10 | · | 25 | 60* | 22 | -7 | 52*
Cc1cccn2c(=O)c(/C=C(\C#N)S(=O)(=O)c3ccccc3)c(Oc3ccc(Cl)cc3)nc12 | 0 | 7 | 5 | 50* | 20 | 4 | 36
O=C(NCCN1C(=O)S/C(=C\c2cccc(Cl)c2Cl)C1=O)C1=COCCO1 | 25 | -22 | -7 | 55* | -106 | 5 | 35
CCCn1nnc(NC(=O)c2sc3ccccc3c2Cl)n1 | 19 | 8 | -10 | 53* | 22 | -7 | 42*
Cc1ccc(Nc2nnc(SCC(=O)NCC3CCCO3)s2)cc1C (stereo not drawn) | 14 | 7 | · | 3 | 2 | · | ·
COc1cccc(/C=N/NC(=O)c2cc(C34CC5CC(CC(C5)C3)C4)[nH]n2)c1 | 9 | -6 | 7 | 66* | 10 | 2 | 41*
CCn1nccc1C(=O)Nc1ccc(Cl)cn1 | 20 | -20 | 2 | 6 | 19 | 0 | ·
COc1ccc(-c2cn[nH]c2-c2ccc(OCC(=O)NN)cc2O)cc1 | 11 | 0 | 14 | 6 | 11 | -16 | ·
CC(=O)Nc1ccc(NC(=O)C(C)Sc2nc3ccccc3c(=O)n2CC2CCCO2)cc1 (stereo not drawn) | 9 | · | 0 | 13 | 15 | -8 | ·

Screening data as filed in PubChem BioAssay.
